# The supplement of paper PMC3334620
# Over roughly 33,000 sequences, “E-score (-0.5 to 0.5)” has its median near -8e-05; the highest 2% begin near 0.23. Many of the other results were omitted from the sample, so the highest values are more common in it than they were.
# Target: T1, Nrg2 (UniProt P38082)
# T1 sequence: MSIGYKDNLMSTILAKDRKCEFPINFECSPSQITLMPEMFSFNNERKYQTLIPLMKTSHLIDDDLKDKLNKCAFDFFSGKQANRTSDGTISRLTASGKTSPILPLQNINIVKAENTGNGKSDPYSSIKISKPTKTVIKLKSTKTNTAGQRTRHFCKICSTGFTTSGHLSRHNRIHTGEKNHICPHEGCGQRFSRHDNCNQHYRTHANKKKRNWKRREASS
# Test: PBM E-score (8-mer binding enrichment) (E-score (-0.5 to 0.5)); higher = stronger / more preferred TF binding
# Settings: protein concentration: 100 nM; construct: GST-full length
# Method: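 Universal 'all 10-mer' protein binding microarrays (Agilent AMADID 015681) probed with GST-tagged S. cerevisiae TFs (full-length or DBD) made by in vitro transcription/translation (PURExpress), about 100-200 nM. Bound TF was detected with fluorescent anti-GST. Each ungapped 8-mer (which stands for itself and its reverse complement) is scored by the PBM enrichment score (E-score), a modified Wilcoxon-Mann-Whitney statistic from -0.5 to +0.5, computed with the Universal PBM Analysis Suite. Scale: above 0.35 generally sequence-specific binding.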
row,Sequence,PBM E-score
1,CAGAAAGG,0.0423
2,CGCAAGAA,0.299
3,GCAAGTGA,-0.0727
4,GAGACAGA,0.14
5,AGGGCCCA,0.359
6,AATTCAGG,0.336
7,CTGACTGA,-0.0542
8,AGCAATAT,0.0474
9,AAACGGAT,0.205
10,CAATGCGC,0.145
11,ACTACAGG,0.237
12,CTATCTCC,0.0511
13,CCAATAAA,0.079
14,GACAGTGC,0.0298
15,ATCAAACC,0.123
16,CGAGATTC,0.143
17,CGCGTTTA,0.0535
18,AATAGTTG,0.248
19,CCGCGCTC,0.0292
20,GAGGGATA,-0.145
21,ACCTGAGG,-0.134
22,AAAAGTCG,0.0204
23,AGCGACCA,-0.0183
24,AGAGCGAG,-0.0653
25,TGAACGCA,0.0815

row,Sequence,PBM E-score
1,GATTTCGC,0.281
2,ACCAGAAA,0.041
3,GTACTAAA,0.121
4,ATCTCAAC,0.158
5,ATCCGATA,0.00821
6,GCAGGGCC,0.101
7,CATGTAGG,0.092
8,CAAATGGA,-0.0362
9,GAGACTAA,-0.027
10,ACAACATA,0.268
11,TATCCGAA,-0.0137
12,GACATTGC,-0.0455
13,TTATTCAA,0.029
14,GCTATTCC,-0.0857
15,GATTCAAC,0.00265
16,CGATATAA,0.244
17,AGTAGTTA,0.0579
18,CGGCCATA,-0.123
19,CAATTATG,0.0379
20,TAACCCAA,-0.00379
21,AAGTATTA,0.129
22,AATGAAGA,0.14
23,ACGGACCG,-0.252
24,AAATTATA,0.175
25,AATGCGCA,0.296

row,Sequence,PBM E-score
1,AAAACTAT,0.0045
2,CCGGAGCC,-0.189
3,AATTGCTC,-0.145
4,CCAGGGAG,-0.107
5,CATCTGTC,-0.0868
6,ACCCTGCG,0.254
7,AAGGGTTA,0.076
8,ATGCGACA,0.0603
9,CATCTCAA,-0.0442
10,ATTATACA,-0.00719
11,GGGGCCCC,0.267
12,AATAAGAA,0.233
13,CATCAATC,-0.0356
14,CTATGGCA,-0.0101
15,CACTAATA,0.133
16,ATAGCCGG,-0.145
17,TTTATAAA,0.245
18,CCCACAAA,0.247
19,TACAAACA,0.243
20,CTCGATAC,0.245
21,GTCCCTCA,0.0343
22,GTCCCACA,0.0612
23,AAGGGCAT,-0.139
24,CCTTTCCG,-0.116
25,CGTTAAAG,0.00135

row,Sequence,PBM E-score
1,ACAGCTGC,-0.0727
2,ATCGAGCC,-0.103
3,ACCCCGGG,-0.056
4,AATACTGC,0.068
5,AAGGATTA,-0.0123
6,ACCCTGGG,0.328
7,GTATAGCA,0.078
8,ACCCTGAC,0.334
9,CGTCCGAG,0.0587
10,ACACTTCA,0.103
11,CCACCGAA,0.0334
12,AGCGCACT,-0.0126
13,GTCCCTGA,0.356
14,CGCGCGAG,0.245
15,ACCCCTAA,0.172
16,AGTGCAAG,0.156
17,CGCAAGGC,0.203
18,ATAGTAAA,0.203
19,GCCTGACC,-0.0177
20,AGTGGCTG,0.126
21,GGACCCGA,0.0929
22,ACCTGTGC,-0.0445
23,TCCCAAAA,0.0584
24,ATAGTGAC,-0.0527
25,CATACATA,0.219

row,Sequence,PBM E-score
1,CATTAAAA,0.252
2,CCTTGGAC,-0.165
3,CGGGTCAA,-0.0478
4,ATATGGAC,0.0806
5,ACGCGCAG,0.025
6,AAGCTTCC,-0.206
7,AATAAATG,0.158
8,TAACAATA,0.132
9,AACCCGCA,0.0835
10,GGCGAGAA,0.16
11,CTTTTAAA,-0.168
12,AACTTATA,0.145
13,GTACTAGA,-0.00429
14,ATGTCCGA,-0.0732
15,ACAGAATA,0.148
16,AACTAAGT,0.168
17,CATTGCAG,0.0963
18,ATAGTAGG,0.0354
19,GGGACGAA,0.0439
20,GCAAACGA,0.0657
21,AAACCCTA,0.184
22,GCAATAGC,0.133
23,ACCCTGAA,0.319
24,TAGTATGA,0.26
25,AAAAGGCC,-0.197

row,Sequence,PBM E-score
1,ACACTATG,0.0263
2,CTCTGACC,-0.127
3,GCTCGACC,-0.0125
4,CTCTCAAC,-0.121
5,TGAACAAA,0.244
6,TCCTGAGA,-0.0364
7,AATTGTGA,0.116
8,ATCTATGC,0.117
9,AACAAGGT,0.0681
10,CGGGACCG,-0.0394
11,CTGGCCTA,-0.0943
12,GAAACACC,0.0146
13,CAGGGACG,0.306
14,CCTCTCCA,-0.343
15,CCCGGAGA,-0.138
16,AGCAAGAA,0.0497
17,TACCATCA,-0.169
18,AATGGAAT,0.241
19,AATATCGC,0.104
20,ACTCGAGC,0.073
21,CGACGGTA,0.0706
22,GGCATGCA,-0.113
23,ATTGTCGA,0.0199
24,CCGCAGAC,-0.105
25,AAGAATCC,0.0617

row,Sequence,PBM E-score
1,ATTCCCAA,0.0933
2,AGGGTACA,0.181
3,GGATACAA,0.0295
4,CGCGACCA,0.23
5,CCGTCCGA,-0.257
6,GATAGCAA,0.0872
7,CGCGCGGC,0.296
8,ATTGCAAT,0.243
9,CTATACAA,-0.0419
10,AACCCCTA,0.25
11,AATCCCTA,0.154
12,CCCATGAC,-0.0865
13,GACAAGAC,0.154
14,GTAAGCCA,-0.113
15,AAATGATA,0.225
16,CCGAATTA,-0.00177
17,AGGGGGCC,-0.189
18,CACTACTG,0.077
19,CCCTGAAC,0.282
20,ATCGCGCG,0.241
21,CTTTACTC,0.144
22,CTTTCCAA,-0.0143
